# Bioassay records deposited in PubChem BioAssay by National Center for Advancing Translational Sciences (NCATS).
# HEK293 viab = GF-AFC viability counterscreen for inhibitors of alpha-synuclein gene (SNCA) expression | HEK-293-SNCA-luc viability, GF-AFC fluorescence, 24 h | Potency, µM (series often up to 57.1 µM), for the others: top-dose activity change, negative = cytotoxicity, hits mostly cytotoxic | hit rate 0.12% among 150,000 | AID 1671193, 2021;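 note: 0% = DMSO-treated cells and -100% = medium-only wells without cells; nearly all actives have a fitted effect of over 30% in size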
#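 Cytotoxicity counterscreen: after 24 h compound treatment of genome-edited SNCA-luciferase HEK-293 cells, live-cell protease substrate GF-AFC read by fluorescence after 30 min; activity scaled between DMSO (0%) and medium-only (-100%), curves Hill-fitted.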
# HEK cytotox = Cytotoxic Profiling in HEK 293 Cell Line of Diverse Libraries Using Quantitative High-Throughput Screening. Potency, µM (highest dose often 115 µM), without a hit: at the highest dose activity change, negative = cytotoxicity, hits mostly inhibitors. HEK 293 viability, ATP luminescence (CellTiter-Glo), 48-72 h. hit rate 6.6% among 94,000. AID 1345083, 2018; note: nearly all actives have a fitted effect of over 60% in size
#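 HEK 293 seeded at 250 cells/well receive compound via pintool. After 48 or 72 hr at 37 degree Celsius, 5% CO2 and 95% humidity, CellTiter-Glo is dispensed and luminescence read following 10 min at room temperature.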
# hNpr1 antagonist = Natriuretic polypeptide receptor (hNpr1) antagonism - Primary qHTS | HEK293 hNpr1 GloSensor cGMP, ANP-stimulated luminescence | Potency, µM (highest dose often 46.3 µM), inactives show at the top dose activity change, negative = inhibition, actives largely listed as inhibitors | hit rate 1.6% among 76,000; calls by dose curve; note: nearly all actives have a fitted effect of over 60% in size
#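 Compound pre-incubated 30 min at room temperature on GloSensor-loaded HEK293 cells stably carrying hNpr1 and the pGS-40F cGMP biosensor. Stimulation uses hNppA at 0.1 nM final; luminescence is taken at baseline and 20 min post-agonist.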
# FLuc inh = Firefly luciferase inhibition profiling of diverse chemical library using quantitative high-throughput screening | purified P. pyralis luciferase, luminescence, biochemical | Potency, µM (series often up to 115 µM), most hits filed as inhibitors | Luciferin 4-monooxygenase (Photinus pyralis), P08659 | hit rate 2.5% among 76,000 | AID 1347043, 2019; note: nearly all actives have a fitted effect of over 65% in size
# Target sequence (P08659 whole entry, looked up): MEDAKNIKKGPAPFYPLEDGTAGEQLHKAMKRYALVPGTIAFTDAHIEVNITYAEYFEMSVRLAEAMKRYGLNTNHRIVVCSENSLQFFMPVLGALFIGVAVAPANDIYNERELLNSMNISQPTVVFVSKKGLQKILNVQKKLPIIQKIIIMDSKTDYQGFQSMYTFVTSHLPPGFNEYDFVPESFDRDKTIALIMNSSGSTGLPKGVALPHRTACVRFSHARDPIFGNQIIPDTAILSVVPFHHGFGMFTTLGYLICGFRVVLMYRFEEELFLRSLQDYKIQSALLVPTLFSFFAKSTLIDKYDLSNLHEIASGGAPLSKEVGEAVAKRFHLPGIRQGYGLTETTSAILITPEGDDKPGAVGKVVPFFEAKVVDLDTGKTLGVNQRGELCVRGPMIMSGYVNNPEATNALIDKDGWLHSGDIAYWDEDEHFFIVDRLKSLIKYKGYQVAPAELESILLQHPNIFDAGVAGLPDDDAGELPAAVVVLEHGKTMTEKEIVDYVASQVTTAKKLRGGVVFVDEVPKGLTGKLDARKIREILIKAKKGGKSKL
#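 Purified P. pyralis luciferase (10nM final) in 50mM Tris acetate pH 7.5, 10mM Mg acetate, 0.01% Tween-20, 0.05% BSA with 10uM D-luciferin and 10uM ATP. Compounds titrated qHTS. Luminescence imaged on CCD.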
# 3T3 cytotox = Cytotoxic Profiling in NIH 3T3 Cell Line of Diverse Libraries Using Quantitative High-Throughput Screening; NIH 3T3 viability, CellTiter-Glo ATP luminescence, 48-72 h; Potency, µM (doses to about 96.7 µM), without a hit: at the top dose activity change, negative = cytotoxicity, hits mostly inhibitors; hit rate 4.3% among 94,000; note: nearly all actives have a fitted effect of over 55% in size
#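 Cells were seeded at 400 per well, treated with pin-transferred compound, and kept 48 or 72 hr at 37 °C before CellTiter-Glo addition and luminescence imaging of cellular ATP.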
# SNCA expr inhib = Primary qHTS assay for inhibitors of alpha-synuclein gene (SNCA) expression | HEK-293 SNCA-luciferase knock-in, luminescence, 24 h | Potency, µM (doses to about 57.2 µM), for the others: at the top dose activity change, negative = inhibition, actives largely listed as inhibitors | hit rate 0.17% among 140,000;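 note: plate controls were DMSO cells for no effect and cell-free wells for full effect; nearly all actives have a fitted effect of over 45% in size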
# * = called active by the depositor; i = inactive; ? = inconclusive; nt = not tested or not shown; ! = repeats disagree; [ ] = dose if it differs, or a comment. Only some compounds are listed: those with a hit (about 7.4% of all), similar ones and a draw of the others. Unless noted, calls come from the whole dose curve; as a rule, active = well fitted curve in the direction sought with a large enough effect; inconclusive = small, poorly fitted or top-dose-only effect, or another doubt; inactive = no such curve, though single readings can be large; an effect the other way counts as inactive or inconclusive. Unless noted, % is set by controls: 0 for no effect and ±100 for the full control effect; potency is the fitted concentration of half-maximal effect.
SMILES,HEK293 viab,HEK cytotox,hNpr1 antagonist,FLuc inh,3T3 cytotox,SNCA expr inhib
COc1ccccc1-c1cccc(CN2CCC(NC(=O)N(C)C)CC2)c1,10%,79µM*,nt,nt,?,-12%
Cc1nn(-c2ccc(C(C)(C)C)cc2)c(C)c1[C@@H]1C=C[C@@H](NCc2ccco2)C1,-28%[87.6 µM],11µM*,-30%[70.6 µM],50µM*,?,26%[87.6 µM]
COc1ccccc1CNC(=O)C[C@@H]1c2nc(-c3cccnc3)sc2C[C@@H]2[C@](C)(CO)[C@H](O)CC[C@]21C,0%,?,-10%,i,79µM*,-19%
COc1cc(OC(F)(F)F)ccc1C(=O)N1CCC(C)(C(=O)O)CC1,7%,-3%,nt,nt,0%,19%
CCOc1ccccc1CNC(=O)c1c(OCC)cc(=O)n2c1CCCC2,6%,1%,-1%,i,?,18%
COc1ccc(CCC(=O)N2CCC3(CC2)CC(O)CCO3)cc1 (stereo not given),-17%[12.5 µM],9%,-19%,i,-10%,35%
O=C1[C@@H]2C[C@@H](CN2Cc2ccccc2)Oc2ccccc2N1Cc1ccccc1,-17%[87.6 µM],63µM*,-22%[70.6 µM],i,?,-30%[87.6 µM]
CCn1nccc1C(=O)N1CCCC1c1nc(CCOc2cccc(C)c2)no1 (stereo not given),3%,?,6%,i,-25%,5%
O=C(c1cc(-c2cc(Cl)cc(Cl)c2)c2cccn2n1)N1CCOCC1,-18%,?,nt,nt,35µM*,-25%
COCCC(=O)N1CCC(N2C(=O)C(OC)C23CCOCC3)CC1 (stereo not given),6%,-7%,3%,i,-1%,7%
CC(C)NC(=O)C1CCCN(Cc2cccc(-c3ccsc3)c2)C1 (stereo not given),nt,45µM*,nt,nt,?,nt
CC(c1ccc(F)cc1)N1Cc2cc(NC(=O)Cc3cccs3)ccc2OCC1=O (stereo not given),-3%,40µM*,?,i,?,-4%
O=C(c1cc(F)ccc1Cl)N1CCN(C(=O)c2nnn3c2COC(c2ccccc2)C3)CC1 (stereo not given),-14%,?,-30%,i,-15%,-21%
Cc1cc(F)ccc1NC(=O)CN1C(=O)NC2(CCC(C(C)(C)C)CC2)C1=O (stereo not given),3%,?,-2%,i,40µM*,3%
Cc1ccc(S(=O)(=O)Nc2ccc(C)n(CC(=O)N3CCCCCC3)c2=O)cc1,-2%,4%,-1%,i,i,-14%
Cc1ccc([S+](=O)([O-])NC2CCN(Cc3cccc(-c4ccc(F)c(F)c4)c3)CC2)cc1,-27%,22µM*,nt,nt,16µM*,-37%
Cc1noc2c(NC(C)C)cc(-c3cccnc3)nc12,0%[87.6 µM],-26%[230 µM],-2%[70.6 µM],i,40µM*,3%[87.6 µM]
CCCNC(=O)[C@@H]1Cc2cn(Cc3ccncc3)c3cccc(c23)[C@H](CC(C)C)N1,?,32µM*,?,i,25µM*,?
COc1ccc(Cc2nnc3ccc(C(=O)NCCc4ccc(Cl)cc4)cn23)cc1,0%,89µM*,nt,nt,?,-9%
CC(=O)Nc1ccc(CN(C)Cc2ccc(-c3ccccc3)cc2)cc1,1%[87.6 µM],79µM*,-10%[70.6 µM],i,?,43%[87.6 µM]
CN1CCC(C(=O)N2CCC3(CC2)OC(=O)N(Cc2ccccc2F)C3(C)c2ccccc2)CC1 (stereo not given),1%,?,-8%,i,?,-7%
COc1ccccc1-c1cccc(C(=O)N2CCC[C@H]2C(=O)NCc2ccc(C(F)(F)F)cc2)c1,-25%[12.5 µM],79µM*,nt,nt,?,4%
Cc1ccc(NC(=O)C2CC(=O)N(c3n[nH]c4ccccc34)C2)nc1 (stereo not given),8%,-3%,-1%,i,-14%,2%
O=C(N[C@H]1CCN2C(=O)c3cc(-c4cccc(C(F)(F)F)c4)ccc3NC(=O)[C@H]12)c1cnccn1,-11%,45µM*,-1%,i,79µM*,-33%
CCCN1CCN(C(=O)Cn2c(C)ccc(NC(=O)Nc3ccccc3)c2=O)CC1,7%,-3%,8%,35µM*,i,13%
SMILES,HEK293 viab,HEK cytotox,hNpr1 antagonist,FLuc inh,3T3 cytotox,SNCA expr inhib
O=C(NC1CCCCC1)C1CCN(C(=O)c2ncn3c2COC(c2ccc(Cl)cc2)C3)CC1 (stereo not given),?,-19%,-3%,?,1%,3%
COc1cccc(-c2ccc(CN3CCCC(NC(C)=O)C3)cc2)c1 (stereo not given),5%,?,nt,nt,-41%,87%
CCOC(=O)[C@@H]1CN(C(=O)OCC(C)C)[C@H]2c3ccc(OC)cc3O[C@@H]12,nt,-27%,nt,nt,40µM*,nt
CC(=O)N1CCCN(C(=O)c2cc(-c3cc(Cl)cc(Cl)c3)nc3c2cnn3C)CC1,nt,79µM*,nt,nt,?,nt
Fc1ccc(CN2CC[C@H](c3nc4cc(Cl)ccc4o3)C2)cc1F,1%[87.6 µM],89µM*,-28%[70.6 µM],i,?,-18%[87.6 µM]
Cn1c(CN2CCOCC2)nnc1C1CCCN(c2ccc(C#N)cn2)C1 (stereo not given),-7%,i,6%,i,2%,0%
N#Cc1ccccc1-c1cc2c(ccn2Cc2ccncc2)c(N2CCOCC2)n1,-14%[87.6 µM],?,-11%[70.6 µM],i,?,-12%[87.6 µM]
CNc1ncccc1C(=O)N1CCCC2(C1)C(=O)N(C)c1ccccc12 (stereo not given),-2%,-5%,-3%,i,-5%,-1%
CN1C(=O)C2(CCN(Cc3ccc(C(F)(F)F)cc3)C2)c2ccccc21 (stereo not given),6%,?,-29%,i,-30%,-19%
CCn1cc(-c2ccc(C)cc2)cc1C(=O)N1CCCN(C)CC1,-9%,79µM*,-10%,i,?,-20%
Cc1ccc(C(=O)N2CCCC(n3cc(-c4noc(C)n4)nn3)C2)cc1 (stereo not given),2%,-3%,1%,i,-10%,-20%
Cc1c(F)cccc1NC(=O)N1CCCC(c2noc(COc3ccccc3F)n2)C1 (stereo not given),12%,?,?,14µM*,?,136%
CCN1c2cc(C(=O)Nc3ccc(Cl)cc3)ccc2C(=O)N2CCCC21 (stereo not given),-16%[12.5 µM],-27%,0%,i,-3%,27%
COc1ccc(Nc2ccnc(N3CCCC(C(=O)N4CCCC(C)C4)C3)n2)cc1 (stereo not given),-11%[12.5 µM],?,nt,nt,45µM*,-3%
